Consider 37 compounds from PubChem BioAssay (NCI).

Each structure is given as a SMILES string. The panel holds about 79,000 compounds, 15% with a hit somewhere; the sample as a whole holds those more often. A number with no mark means an inactive call. The source made the active and inactive calls. Rule as the data show it: active = growth inhibition above about 70%; inactive = the rest.

The nature of test [1]: NCI Yeast Anticancer Drug Screen. Data for the rad50 strain (AID 155).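 Also: 0% = growth of vehicle-only cultures of the same strain.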 The note with it: S. cerevisiae rad50 strain growth inhibition; at 50.0 µM; stronger effect = higher value. In outline:
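Relative growth inhibition (compound vs vehicle) was measured in yeast with a defined repair-gene alteration.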

Test [2] in a line: NCI Yeast Anticancer Drug Screen. Data for the mec2-1 strain (AID 157). The note with it: S. cerevisiae mec2-1 strain, at 50.0 µM, stronger effect = higher value. An outline of the steps: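 Compounds were applied to mec2-1 yeast cells. Their growth was then compared with that of vehicle-treated cultures to give growth inhibition.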
Test [3] can be described thus: NCI Yeast Anticancer Drug Screen. Data for the sgs1 mgt1 strain (AID 161).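 Also: 0% = growth of cultures given vehicle only.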 As to conditions: S. cerevisiae sgs1 mgt1 strain, at 50.0 µM, stronger effect = higher value. An outline of the steps:
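Growth of a repair-deficient yeast mutant was monitored after compound treatment and expressed as inhibition relative to vehicle-treated cultures.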

The nature of test [4]: NCI Yeast Anticancer Drug Screen. Data for the cln2 rad14 strain (AID 165).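 Also: 0% = growth equal to vehicle treated cultures.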 The note with it: S. cerevisiae cln2 rad14 strain, at 50.0 µM, stronger effect = higher value. An outline of the steps: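 Strain: cln2 rad14 yeast, altered in cell cycle control and DNA damage repair. Read-out: growth inhibition vs vehicle.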
The nature of test [5]: NCI Yeast Anticancer Drug Screen. Data for the bub3 strain (AID 167). As to conditions: S. cerevisiae bub3 mutant strain, at 50.0 µM, stronger effect = higher value. An outline of the steps:
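Screening used yeast with an engineered genetic alteration affecting cell cycle control. Compound-exposed cultures were compared with vehicle cultures, and reduced growth was taken as inhibition.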

Test [6] in a line: NCI Yeast Anticancer Drug Screen. Data for the mlh1 rad18 strain (AID 175). The note with it: S. cerevisiae mlh1 rad18 strain growth inhibition; at 50.0 µM; stronger effect = higher value. In outline: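 A repair-deficient yeast strain is exposed to test compound, and growth is scored relative to vehicle-treated controls.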

For the compound `CC(=O)C1CCC2C3CC=C4CC(O)CCC4(C)C3CCC12C` (configuration not stated), the growth inhibition was 26.4% in test [1]; 18.4% in test [2]; 23.8% in test [3]; 45.3% in test [4]; 37% in test [5]; 46.6% in test [6].

With `Cc1nnc(N=Nc2c(O)[nH]c3ccccc23)[nH]c1=O`, the growth inhibition in test [1] was 7.05%; in test [2], 1.2%; in test [3] it was -6.65%; in test [4] it was -0.2%; in test [5], 2.65%; in test [6] it was 16.1%.

Take `CNC(=O)OCc1c(COC(=O)NC)c(C)n(-c2ccc(F)cc2)c1C`: the growth inhibition in test [1] was 30.1%; in test [2], 14.8%; in test [3], 4.55%; in test [4], 0.5%; in test [5], 50.3%; in test [6] it was -12.2%.

As to `Cc1cc(C)c(NC(=O)Nc2cccc(Cl)c2)c(C)c1`, the growth inhibition in test [1] was -0.85%; in test [2], 17.3%; in test [3], 1.7%; in test [4], -4%; in test [5], 3.35%; in test [6], -17.1%.

In the case of `COC1=NCc2ccccc2-c2ccccc21`, the growth inhibition was -16.1% in test [1]; -21.2% in test [2]; -17.9% in test [3]; 8.55% in test [4]; 27.5% in test [5]; -28.9% in test [6].

As to `COC(=O)COC(=O)C1C(C(N)=O)N(CC(=O)OC)CCN1CC(=O)OC` (configuration not stated), the growth inhibition in test [1] was 0.2%; in test [2], -0.9%; in test [3], -27.4%; in test [4], -7.35%; in test [5], -3.9%; in test [6], -5.95%.

For the compound `COc1ccc2c(c1)CCC1=C2CCC(C(=O)O)C1(C)C(=O)O` (configuration not stated), the growth inhibition in test [1] is 1.9%; in test [2], -3%; in test [3], 9.25%; in test [4] it was 4.15%; in test [5], -4.25%; in test [6] it was -25.4%.

For the compound `NC(N)=NC(N)=Nc1ccc(-c2ccc(N=C(N)N=C(N)N)cc2)cc1`, the growth inhibition was 0.85% in test [1]; -0.3% in test [2]; -0.7% in test [3]; 6.15% in test [4]; 7.9% in test [5]; 13.6% in test [6].

Take `O=C1OC(c2ccc(Cl)cc2)=C/C1=C/c1ccccc1O`: the growth inhibition in test [1] was -15.8%; in test [2], 4.75%; in test [3] it was -1.15%; in test [4], -47.7%; in test [5], -0.65%; in test [6], 5.05%.

Consider `S=c1nc(-c2cccnc2)[nH][nH]1`, for which the growth inhibition in test [1] is 1.6%; in test [2], 0.5%; in test [3], 0.7%; in test [4] it was 0.8%; in test [5], 1.55%; in test [6] it was 3.85%.

In the case of `CCOC(=O)c1sc(SSc2nc(C)c(C(=O)OCC)s2)nc1C`, the growth inhibition in test [1] is -4.4%; in test [2], -4.7%; in test [3], 2.7%; in test [4], 12.9%; in test [5], 4.75%; in test [6], 10.1%.

On to `N#CSCc1c(Cl)c(Cl)c(CSC#N)c(Cl)c1Cl`, for which the growth inhibition in test [1] was -13.8%; in test [2], -7.15%; in test [3], 2.15%; in test [4], -18.9%; in test [5], 5.85%; in test [6], -12.4%.

As to `N#Cc1c(-c2cccn(-c3ccccc3)c2=O)cc(-c2ccccc2)[nH]c1=O`, the growth inhibition in test [1] was 1.55%; in test [2], -5.65%; in test [3] it was -5.7%; in test [4], -19.1%; in test [5] it was 0.9%; in test [6], 9.1%.

For the compound `COC(=N)c1nnn(-c2ccccc2)n1`, the growth inhibition in test [1] is -8.6%; in test [2], -8%; in test [3], -5.05%; in test [4], -16.1%; in test [5], 2.05%; in test [6] it was -17.9%.

Consider `CCOC(=O)CNC(=O)C(Cc1cnc[nH]1)NC(=O)CNC(=O)OCc1ccccc1` (configuration not stated), for which the growth inhibition in test [1] is 1.15%; in test [2], -2.15%; in test [3] it was 9.75%; in test [4], -23.9%; in test [5], 1.1%; in test [6], 9.2%.

Take `CCCCOC(=O)NC`: the growth inhibition in test [1] was 44.6%; in test [2], -6.7%; in test [3], 12.8%; in test [4], -15.9%; in test [5], 7.85%; in test [6] it was 22.2%.

Consider `O=C(Cc1nc2ccccc2nc1CC(=O)c1cccnc1)c1cccnc1`, for which the growth inhibition in test [1] was 6.45%; in test [2], 18.4%; in test [3], 16.1%; in test [4] it was 23.1%; in test [5] it was -3.55%; in test [6], 25.9%.

As for `COc1ccc(S(=O)c2coc3ccccc3c2=O)cc1` (configuration not stated), the growth inhibition in test [1] was 32.4%; in test [2], -9.05%; in test [3], 28.1%; in test [4], 14.7%; in test [5], 28.1%; in test [6] it was 20.9%.

Turning to `CC(=O)CC(=O)NC12CC3CC(CC(C3)C1)C2`, the growth inhibition in test [1] was -12.4%; in test [2], -18.3%; in test [3] it was -27.6%; in test [4], -3.95%; in test [5] it was -23.1%; in test [6], -1.55%.

As to `CC(=O)Oc1cccc2ccccc12`, the growth inhibition in test [1] is -23.4%; in test [2], -25.5%; in test [3], 1%; in test [4], -109%; in test [5], -36.8%; in test [6] it was -5.65%.

Turning to `CC(=O)OC12c3ccccc3-c3ccccc3C1C1C(=O)N(C)C(=O)C12Cl` (configuration not stated), the growth inhibition in test [1] was -13.4%; in test [2], -22.2%; in test [3] it was -12.2%; in test [4] it was 10.4%; in test [5] it was 36.5%; in test [6], 13.2%.

Turning to `CCN(CC)CCN(C)C(O)(C(=O)c1ccccc1)C1CCCC1` (configuration not stated), the growth inhibition in test [1] was 8.9%; in test [2], 15.2%; in test [3], 2.3%; in test [4] it was -4.35%; in test [5] it was 0.45%; in test [6] it was 32%.

Turning to `Clc1nnc(Cl)c2ncccc12`, the growth inhibition was 3.6% in test [1]; 8.3% in test [2]; -3.6% in test [3]; -2.95% in test [4]; -3% in test [5]; -1.75% in test [6].

Regarding `CC(=O)NNC(=S)N/C=C(/C(=O)c1ccccc1)c1ccccc1`, the growth inhibition was -22.7% in test [1]; -9.45% in test [2]; -16.7% in test [3]; 3.75% in test [4]; -16.4% in test [5]; -6.9% in test [6].

Take `CC1CC(=O)Nc2nc(N)ncc21` (configuration not stated): the growth inhibition is 19.4% in test [1]; 21.8% in test [2]; 15.7% in test [3]; -3.8% in test [4]; 7.75% in test [5]; 3.9% in test [6].

Turning to `ClCCn1nc2c(c1-c1ccccc1)CCc1ccccc1-2`, the growth inhibition in test [1] is -8%; in test [2] it was -1.05%; in test [3], -10.4%; in test [4], -19.4%; in test [5] it was 11.1%; in test [6], -2.85%.

As to `O=C(O)CCCSc1ccc2ccccc2c1`, the growth inhibition in test [1] is 48.5%; in test [2], 3.75%; in test [3], 45.6%; in test [4], 24.9%; in test [5] it was 4.55%; in test [6] it was 38.3%.

In the case of `CCCCCCCCCCCCCCCCn1cnc2c(Cl)ncnc21`, the growth inhibition in test [1] is 23.2%; in test [2] it was 3.9%; in test [3] it was -19.5%; in test [4], 12.8%; in test [5] it was -2.6%; in test [6] it was 2.55%.

For `COc1ccc(C(c2cc3c(cc2O)OCO3)N2CCCC2)cc1` (configuration not stated), the growth inhibition was 17% in test [1]; -0.5% in test [2]; 15.9% in test [3]; -25.1% in test [4]; 12.1% in test [5]; 21.2% in test [6].

Take `C[n+]1c2ccccc2c(CNC(CCC(N)=O)C(=O)O)c2ccccc21` (configuration not stated): the growth inhibition is 83.3% (active) in test [1]; 87.4% (active) in test [2]; 80.6% (active) in test [3]; 61.8% in test [4]; 73.3% (active) in test [5]; 87.8% (active) in test [6].

Consider `C/C(=N\N=C(/C)c1ccc(O)cc1O)c1ccc(O)cc1O`, for which the growth inhibition is 13.7% in test [1]; 12.7% in test [2]; -3.5% in test [3]; 6.15% in test [4]; 6.75% in test [5]; -3.35% in test [6].

With `CCCCCCCCCCCCCCCCN1c2ccccc2C(C)(C)C12C=Cc1cccc([N+](=O)[O-])c1O2` (configuration not stated), the growth inhibition in test [1] is 2.85%; in test [2] it was -0.6%; in test [3], 13.7%; in test [4], 14.2%; in test [5], -3.1%; in test [6], -3.2%.

Consider `CC(CCc1nc2ccccc2[nH]1)c1nc2ccccc2[nH]1` (configuration not stated), for which the growth inhibition in test [1] is -18.6%; in test [2] it was 2.05%; in test [3] it was -0.8%; in test [4], 18.1%; in test [5], 14.8%; in test [6], 17.4%.

Regarding `CCc1cc(CN2CCN(CCO)CC2)c(O)c(CN2CCN(CCO)CC2)c1`, the growth inhibition in test [1] was 1.5%; in test [2], 6%; in test [3], -13.2%; in test [4], 3%; in test [5], -0.9%; in test [6], 9.35%.

On to `CC(=O)Nc1ccc2nc(C)cc(Cl)c2c1`, for which the growth inhibition is 25.5% in test [1]; -3.45% in test [2]; 9.4% in test [3]; -8.8% in test [4]; 6.55% in test [5]; 4.35% in test [6].

As to `OC(CC1=NCCS1)(c1ccccc1)c1ccccc1`, the growth inhibition was 98% (active) in test [1]; 98.8% (active) in test [2]; 96.8% (active) in test [3]; 98.1% (active) in test [4]; 98.2% (active) in test [5]; 98.2% (active) in test [6].

With `CC(C)C1=CC(=O)C(C)(C2=NC(C)(C)CO2)c2ccccc21` (configuration not stated), the growth inhibition in test [1] was -0.1%; in test [2], -9.35%; in test [3], 4.4%; in test [4], 22.7%; in test [5], -10.5%; in test [6] it was 5.3%.
